JMJD2A Tudor: inhibitors of human JMJD2A Tudor domain | O75164 | AlphaScreen JMJD2A-Tudor / H3K4me3 peptide binding | Potency, µM (titrated, usually from 114 µM), usual class: inhibitors | actives 4.4% (n = 390,000) | AID 504339; further: nearly all actives have a fitted effect of over 50% in size
PLK1 PBD block: blocks phosphopeptide binding to human PLK1 polo-box domain; P53350; Plk1 PBD binding of FITC phosphopeptide, fluorescence polarization; actives 2.8% (n = 360,000); Potency, µM, hits mostly inhibitors; further: series mostly up to about 57 µM; nearly all actives have a fitted effect of over 65% in size
G9a block: G9a (human) methyltransferase inhibition. Q96KQ7. G9a H3K9 monomethylation, AlphaScreen, 2 h. Potency, µM (series often up to 102 µM), most hits filed as inhibitors. actives 8.8% (n = 350,000); further: nearly all actives have a fitted effect of over 75% in size
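Compounds were preincubated with 20 nM G9a for 15 min, after which biotinylated H3K9 peptide (500 nM) and SAM (20 uM) started a 2 h room-temperature reaction. Monomethylated product was quantified by antibody-based AlphaScreen chemiluminescence.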
12-LOX inh: ALOX12 (human) lipoxygenase inhibition. Potency, µM (series often up to 108 µM), hits mostly inhibitors. P18054. actives 1.1% (n = 580,000). AID 1671190. purified 12hLO, xylenol orange hydroperoxide absorbance
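Hydroperoxide product was detected by ferrous iron/xylenol orange as the 573 to 405 nm absorbance ratio. Arachidonic acid at 40 uM (final) was turned over for 30 min at room temperature by 150 nM human 12hLO, pH 7.0 Hepes buffer, after 15 min compound preincubation.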
BAZ2B block: blocks human BAZ2B; Q9UIF8; AlphaScreen BAZ2B-H3K14Ac peptide displacement; Potency, µM (highest dose often 114 µM), actives largely listed as inhibitors; actives 4.4% (n = 360,000); further: nearly all actives have a fitted effect of over 60% in size
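Inhibition is scored as reduced AlphaScreen emission. The BAZ2B/b-H3(5-23)K14Ac complex (50 nM each) in PBS pH 7.4, 0.01% Tween-20 meets compound (up to 110 uM) for 30 min at RT before bead addition.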
HP1b chromo inh: inhibitors of HP1-beta chromodomain binding to methylated histone tails | P83916 | AlphaScreen HP1-beta / biotin-H3K9me3 peptide binding | Potency, µM (top dose mostly 114 µM), actives largely listed as inhibitors | actives 0.56% (n = 390,000); further: nearly all actives have a fitted effect of over 70% in size
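Compound inhibition of the preformed complex between 50 nM HP1-beta and 50 nM biotinylated H3K9me3 peptide was read by AlphaScreen. Buffer was PBS pH 7.4 with 0.01% Tween-20. Incubations ran 30 min at room temperature, with 10 ug/mL donor/acceptor beads.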
Of the large screens only hits and unclear results are named; the others gave an inactive call. Sampled rows, rich in hits. Any-hit rate of the full collection: about 9%. The call rests on the fitted dose curve; in most records, active means well fitted curve in the direction sought with a large enough effect; inconclusive means small, poorly fitted or top-dose-only effect, or another doubt; inactive means no such curve, though single readings can be large; an effect the other way counts as inactive or inconclusive.

CCOC(=O)c1ccccc1Nc1cc(C)nc2nc(C)nn12	none
O=C1CC(SC2=NCCS2)C(=O)N1c1ccc(Cl)cc1 (centres undefined)	none
CCCCN(C)CCCNC(=O)C1CCC(CNS(=O)(=O)c2c(C)cc(C)cc2C)CC1 (centres undefined)	PLK1 PBD block 21µM
O=C(COC(=O)C1CCC1)Nc1ccc(Cl)cn1	none (no result: G9a block, BAZ2B block)
CC1CC(C)(C)NC(=S)N1CCC(=O)N1CCN(c2ccccc2)CC1 (centres undefined)	PLK1 PBD block inconclusive, G9a block 40µM, 12-LOX inh inconclusive
CCCc1nc2c(C)cc(Br)cn2c1Cc1ccsc1	12-LOX inh inconclusive (no result: JMJD2A Tudor, G9a block, BAZ2B block, HP1b chromo inh)
CC(C)c1nc(C(=O)N2CCc3c([nH]c4ccccc34)C2c2ccccn2)cs1 (centres undefined)	JMJD2A Tudor 56µM, BAZ2B block 22µM (no result: G9a block)
CCOc1ccc(N(CC(=O)Nc2ccccc2C(=O)NC(C)CC)S(C)(=O)=O)cc1 (centres undefined)	none
COc1ccc2[nH]c(N=Nc3ccccc3C)c(O)c2c1	JMJD2A Tudor 44.7µM, G9a block 12.6µM, 12-LOX inh inconclusive, BAZ2B block inconclusive
COc1ccccc1NC(=O)NCC(=O)Nc1c(C)cccc1C	none
C/C=C/c1ccc(OCCCCn2cncn2)c(OC)c1	JMJD2A Tudor 7.08µM, G9a block inconclusive, 12-LOX inh inconclusive, BAZ2B block 31.6µM
CCOC(=O)c1ccc(-n2c(CN(CC)CC)nc3ccc([N+](=O)[O-])cc3c2=O)cc1	JMJD2A Tudor inconclusive, PLK1 PBD block inconclusive, G9a block 10µM (no result: BAZ2B block)
Cc1nnc(N2C(=O)c3oc4ccccc4c(=O)c3C2c2ccc(C(C)(C)C)cc2)s1 (centres undefined)	none (no result: PLK1 PBD block)
COc1ccc(S(=O)(=O)N2CCN(Cc3ccc4c(c3)OCO4)CC2)c2ccccc12	G9a block 50µM
Cc1cccc(C(=O)n2nc(-c3cccnc3)nc2NCc2ccc(F)cc2)c1	none (no result: PLK1 PBD block)
C/C(=N/NC(=O)CNc1ccc(C)cc1)c1ccc(Br)s1	JMJD2A Tudor inconclusive, G9a block 35µM
Cc1ccc(Nc2nc(=O)c3cc([N+](=O)[O-])ccc3s2)cc1	none
CCn1nc(C)c2c(-c3ccccc3)cc(=O)n(C(C)C(=O)NCCc3ccccc3)c21 (centres undefined)	12-LOX inh inconclusive (no result: PLK1 PBD block)
Cn1c(=O)c2c(-c3ccc(C(C)(C)C)cc3)n(CC3CCCO3)cc2n(C)c1=O (centres undefined)	12-LOX inh inconclusive (no result: G9a block)
Cc1cccc(-n2nc([N+](=O)[O-])c(=NCc3cccnc3)n2O)c1	none (no result: G9a block)
CCN(CC)C(=O)CSC1=N/C(=C/c2ccco2)C(=O)N1c1ccc(OC)c(Cl)c1	G9a block 25.1µM, 12-LOX inh inconclusive, BAZ2B block inconclusive
COc1ccccc1N1CC(C(=O)Nc2nnc(SCc3ccccn3)s2)CC1=O (centres undefined)	G9a block inconclusive
CCCCNC1c2ccccc2C(=O)N1Cc1ccccc1 (centres undefined)	12-LOX inh 40µM
COc1ccc2[nH]c(C)c(CCNC(=S)Nc3ccccc3C)c2c1	JMJD2A Tudor 89µM, G9a block 50µM, 12-LOX inh inconclusive, BAZ2B block 45µM, HP1b chromo inh inconclusive
COc1ccccc1/C=C/C=N/NC(=O)CN1CCN(S(=O)(=O)c2ccc(C)cc2)CC1	none
CCOC(=O)C(NC(=O)Nc1ccc(Cl)cn1)(Oc1ccc(F)cc1)C(F)(F)F (centres undefined)	PLK1 PBD block 9.5µM
N#CC1=C(N)Oc2c(ccc3ccccc23)C1c1cccs1 (centres undefined)	G9a block 7.1µM, BAZ2B block inconclusive (no result: 12-LOX inh)
COc1ccc(C[C@H](N)C(=O)N[C@H]2[C@@H](O)[C@H](n3cnc4c(N(C)C)ncnc43)O[C@@H]2CO)cc1	JMJD2A Tudor 79µM, G9a block inconclusive
COc1ccc2c3c([nH]c2c1)[C@@H](CO)N(Cc1ccccc1Cl)CC31CN(C(=O)C2CC2)C1	12-LOX inh 16µM (no result: JMJD2A Tudor, PLK1 PBD block, G9a block, BAZ2B block, HP1b chromo inh)
COc1ccc(C(=O)/C=C/C(=O)N(CC(=O)NCCC(C)C)Cc2cccs2)c(O)c1	PLK1 PBD block 33.6µM, 12-LOX inh inconclusive
Cc1nc(SCC(=O)NCc2ccco2)nc(C)c1C	G9a block inconclusive
CC1=C[C@@H](CNCc2ccco2)[C@H](C(C)C)C[C@H]1Cc1nnc(-c2ccccc2F)o1	none (no result: JMJD2A Tudor, PLK1 PBD block, G9a block, BAZ2B block, HP1b chromo inh)
COCCNC(=O)NC(=O)CSc1nc(C)c(C)c(C)n1	G9a block 45µM
CC(=O)Nc1ccc(-n2nnnc2SCC(=O)NC2CCCC2)cc1	none
O=C(Nc1ccc(C(F)(F)F)cc1)c1ccccc1Br	JMJD2A Tudor 35µM, PLK1 PBD block 24µM
